Data: PubChem BioAssay (NCATS)
Results filed as inconclusive are left out. Active and inactive are the calls of the source. Calls come from the whole dose curve; as a rule, active = well fitted curve in the direction sought with a large enough effect; inconclusive = small, poorly fitted or top-dose-only effect, or another doubt; inactive = no such curve, though single readings can be large; an effect the other way counts as inactive or inconclusive.

Experiments:
[1] = target: ATP-dependent 6-phosphofructokinase (Trypanosoma brucei brucei) (UniProt O15648); assay: qHTS Assay to Find Inhibitors of T. brucei phosphofructokinase: hit validation (AID 492961);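 note: luminescence reports ADP formed as PFK phosphorylates fructose-6-phosphate with ATP; % is set by controls: 0 for no effect and ±100 for the full control effect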
How it was run: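 In this biochemical qHTS validation, titrated compounds were tested against 1.25 nM PFK with 0.1 mM ATP and 0.5 mM F6P. Percent activity came from controls lacking or containing enzyme.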

[2] = target: Luciferin 4-monooxygenase (Photinus pyralis) (UniProt P08659); assay: Biochemical firefly luciferase enzyme assay for NPC (AID 624030);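 note: purified P. pyralis luciferase at 10 nM with luciferin and ATP substrate; 0% = DMSO and -100% = full luciferase inhibition by PTC124 control; nearly all actives have a fitted effect of over 70% in size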
How it was run: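 Direct inhibition of firefly luciferase enzyme (10 nM final, 50 mM Tris Acetate) assessed by luminescence within 5 minutes. Percent activity scaled between DMSO and PTC124 positive control, with concentration-effect curves classified by fit quality and response.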

CP192 = assay: qHTS profiling for inhibitors of Plasmodium falciparum proliferation (AID 504749); note: nearly all actives have a fitted effect of over 60% in size; note: potency is the fitted concentration of half-maximal effect;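 for activity, negative = inhibition: 0% = DMSO vehicle and full inhibition = artemisinin control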; conditions: P. falciparum in erythrocytes, SYBR Green DNA, 72 h; series mostly up to 28.7 µM
How it was run: (§1)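 Infected RBCs, 0.3% parasitemia/2.5% Hct final; cpd 72 h, 37 C, 5% CO2; lysis buffer with saponin/triton/SYBR Green I, o/n RT dark; FI 485/535; norm. to artemisinin (0.29 uM) and DMSO.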

CP201 = assay: as above; conditions: P. falciparum in erythrocytes, SYBR Green DNA, 72 h; series mostly up to 28.7 µM
How it was run: as §1

CP211 = assay: as above; conditions: P. falciparum in erythrocytes, SYBR Green DNA, 72 h; series mostly up to 28.7 µM
How it was run: as §1

CP262 = assay: as above; conditions: P. falciparum in erythrocytes, SYBR Green DNA, 72 h; series mostly up to 28.7 µM
How it was run: as §1

CP269 = assay: as above; conditions: P. falciparum in erythrocytes, SYBR Green DNA, 72 h; series mostly up to 28.7 µM
How it was run: as §1

CP315 = assay: as above; conditions: P. falciparum in erythrocytes, SYBR Green DNA, 72 h; series mostly up to 28.7 µM
How it was run: as §1

CP325 = assay: as above; conditions: P. falciparum in erythrocytes, SYBR Green DNA, 72 h; series mostly up to 28.7 µM
How it was run: as §1

CP329 = assay: as above; conditions: P. falciparum in erythrocytes, SYBR Green DNA, 72 h; series mostly up to 28.7 µM
How it was run: as §1

Dd2 = assay: as above; conditions: P. falciparum in erythrocytes, SYBR Green DNA, 72 h; series mostly up to 28.7 µM
How it was run: as §1

FAB9 = assay: as above; conditions: P. falciparum in erythrocytes, SYBR Green DNA, 72 h; series mostly up to 28.7 µM
How it was run: as §1

PC49 = assay: as above; conditions: P. falciparum in erythrocytes, SYBR Green DNA, 72 h; series mostly up to 28.7 µM
How it was run: as §1

[3] = qHTS for Inhibitors of Plasmodium falciparum (DD2) proliferation (AID 504314);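 note: parasite DNA measured by SYBR Green fluorescence after red cell lysis; plate controls were DMSO vehicle for no effect and artemisinin wells for full effect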
How it was run: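 Erythrocytes infected with P. falciparum (0.3% parasitemia, 2.5% hematocrit final) were incubated with compounds for 72 h at 37C, 5% CO2. Parasite DNA was detected by SYBR Green I fluorescence after saponin/Triton lysis, normalized to artemisinin (0.29 uM) and DMSO controls.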

[4] = qHTS for Inhibitors of Plasmodium falciparum (GB4) proliferation (AID 504315); note: nearly all actives have a fitted effect of over 50% in size; note: potency is the fitted concentration of half-maximal effect
How it was run: (§2)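 Erythrocytes infected with P. falciparum line (0.3% parasitemia, 2.5% hematocrit final) incubated with compounds 72 h at 37 °C, 5% CO2; SYBR Green lysis buffer added, fluorescence read next day. Normalized to 0.29 uM artemisinin and DMSO.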

CP203 = assay: qHTS profiling for inhibitors of Plasmodium falciparum proliferation (AID 504749); note: nearly all actives have a fitted effect of over 60% in size; note: potency is the fitted concentration of half-maximal effect;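 for activity, negative = inhibition: 0% = DMSO vehicle and full inhibition = artemisinin control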; conditions: P. falciparum in erythrocytes, SYBR Green DNA, 72 h; series mostly up to 28.7 µM
How it was run: as §1

[5] = as above; conditions: P. falciparum in erythrocytes, SYBR Green DNA, 72 h; at 28.7 µM (top of the series); parasite line A
How it was run: as §1

[6] = qHTS for Inhibitors of Plasmodium falciparum (7G8) proliferation (AID 504316); note: nearly all actives have a fitted effect of over 65% in size; note: potency is the fitted concentration of half-maximal effect
How it was run: as §2

ECU = assay: qHTS profiling for inhibitors of Plasmodium falciparum proliferation (AID 504749); note: nearly all actives have a fitted effect of over 60% in size; note: potency is the fitted concentration of half-maximal effect;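 for activity, negative = inhibition: 0% = DMSO vehicle and full inhibition = artemisinin control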; conditions: P. falciparum in erythrocytes, SYBR Green DNA, 72 h; series mostly up to 28.7 µM
How it was run: as §1

[7] = qHTS for Inhibitors of Plasmodium falciparum (HB3) proliferation (AID 504318); note: nearly all actives have a fitted effect of over 60% in size; note: potency is the fitted concentration of half-maximal effect
How it was run: as §2

Luciferin 4-monooxygenase (Photinus pyralis), sequence (P08659 whole entry, looked up): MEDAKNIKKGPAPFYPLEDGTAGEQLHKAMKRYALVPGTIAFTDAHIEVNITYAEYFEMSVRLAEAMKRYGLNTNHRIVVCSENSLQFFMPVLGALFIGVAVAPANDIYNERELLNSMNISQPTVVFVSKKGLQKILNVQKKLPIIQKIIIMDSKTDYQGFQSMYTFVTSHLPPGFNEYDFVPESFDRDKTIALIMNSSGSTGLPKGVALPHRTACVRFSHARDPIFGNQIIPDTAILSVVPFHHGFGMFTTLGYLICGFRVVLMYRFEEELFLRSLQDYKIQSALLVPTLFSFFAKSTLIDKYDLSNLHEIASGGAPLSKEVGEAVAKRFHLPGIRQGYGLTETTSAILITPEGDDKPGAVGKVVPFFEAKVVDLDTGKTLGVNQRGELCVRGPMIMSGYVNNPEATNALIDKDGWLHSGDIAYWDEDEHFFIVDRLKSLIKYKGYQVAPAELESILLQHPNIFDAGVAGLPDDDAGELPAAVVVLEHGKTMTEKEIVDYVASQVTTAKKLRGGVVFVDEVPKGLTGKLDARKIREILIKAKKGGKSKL
ATP-dependent 6-phosphofructokinase (Trypanosoma brucei brucei), sequence (O15648 whole entry, looked up): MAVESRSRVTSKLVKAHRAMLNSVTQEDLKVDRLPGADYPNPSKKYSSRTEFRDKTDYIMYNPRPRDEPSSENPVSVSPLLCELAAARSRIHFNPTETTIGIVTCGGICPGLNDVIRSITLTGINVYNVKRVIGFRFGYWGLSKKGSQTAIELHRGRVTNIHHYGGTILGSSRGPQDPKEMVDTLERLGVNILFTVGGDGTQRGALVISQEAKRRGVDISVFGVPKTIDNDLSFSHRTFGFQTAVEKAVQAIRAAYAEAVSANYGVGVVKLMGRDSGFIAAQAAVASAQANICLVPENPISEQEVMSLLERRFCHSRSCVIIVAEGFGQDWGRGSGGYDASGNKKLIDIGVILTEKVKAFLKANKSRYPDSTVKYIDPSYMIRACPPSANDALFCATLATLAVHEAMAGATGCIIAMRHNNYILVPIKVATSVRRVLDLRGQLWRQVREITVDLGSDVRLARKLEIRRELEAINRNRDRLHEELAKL

COc1ccc(CC(C)NCC(O)c2ccc(O)c(NC=O)c2)cc1 (stereo not drawn)
inactive: Potency [1] | Potency [2]

C[C@@H]1CC2[C@@H]3C[C@H](F)C4=CC(=O)C(Cl)=C[C@]4(C)[C@@]3(F)[C@H](O)C[C@]2(C)[C@@]1(O)C(=O)CO (stereo partly drawn)
inactive: Potency [1] | Potency [2] | Potency (CP192) | Potency (CP201) | Potency (CP211) | Potency (CP262) | Potency (CP269) | Potency (CP315) | Potency (CP325) | Potency (CP329) | Potency (Dd2) | Potency (FAB9) | Potency (PC49)

CC#CCN1c2ccccc2[C@]23C[C@@H](C(=O)OC)N(S(=O)(=O)c4ccc(C(F)(F)F)cc4)C2=NC(C(=O)OC)=C(C(=O)OC)[C@H]13
inactive: Potency [3]
active: Potency [4] 1.9 µM

C=C1CCC(O)C/C1=C/C=C1\CCC[C@]2(C)[C@@H]([C@H](C)/C=C/[C@H](C)C(C)C)CC[C@@H]12 (stereo partly drawn)
inactive: Potency [1] | Potency [2] | Potency (CP192) | Potency (CP201) | Potency (CP203) | Potency (CP211) | Potency (CP262) | Potency (CP269) | Potency (CP315) | Potency (CP325) | Potency (CP329) | Potency (FAB9)

Cc1cc(O)c2c(c1)OC1(C)CCC3C(C)(C)CCCC34COC2C14 (stereo not drawn)
inactive: Potency [1] | Potency [2] | activity, negative = inhibition [5] -27.8% | Potency (CP192) | Potency (CP201) | Potency (CP315) | Potency (CP325) | Potency (CP329) | Potency (FAB9)

CCN1C(=O)N[C@@H](c2cccc(F)c2)C(C(=O)OC)=C1C
inactive: Potency [3] | Potency [4] | Potency [6]

CC#CCN1c2ccccc2[C@]23C[C@@H](C(=O)OC)N(S(=O)(=O)CCCC)C2=NC(C(=O)OC)=C(C(=O)OC)[C@H]13
inactive: Potency [3]

CCC1OC(=O)C[C@@H](O)[C@H](C)[C@@H](OC2OC(C)CC(N(C)C)C2O)[C@@H](CC=O)C[C@@H](C)C(=O)/C=C/[C@]2(C)OC2C1C (stereo partly drawn)
active: Potency (Dd2) 1 µM
inactive: Potency [1] | Potency [2] | Potency (FAB9)

COC/C=C/C1=CC2=CC(=O)C(C)(OC(=O)c3cnc4ccccc4n3)C(=O)C2=CN1Cc1ccccc1 (stereo not drawn)
inactive: Potency [3] | Potency [4] | Potency [6]

CC1=C(/C=C/C(C)=C\C=C\C(C)=C\C=C\C=C(C)\C=C\C=C(C)\C=C\C2=C(C)C[C@@H](O)CC2(C)C)C(C)(C)C[C@H](O)C1
active: Potency (Dd2) 11.2 µM | Potency (ECU) 14.1 µM | Potency (PC49) 7.08 µM
inactive: Potency [1] | Potency [2] | Potency (CP192) | Potency (CP201) | Potency (CP203) | Potency (CP211) | Potency (CP262) | Potency (CP269) | Potency (CP315) | Potency (CP325) | Potency (CP329) | Potency (FAB9)

Cc1cncc(C(=O)O)[n+]1[O-]
inactive: Potency [1] | Potency [2] | Potency (CP192) | Potency (CP201) | Potency (CP211) | Potency (CP262) | Potency (CP269) | Potency (CP315) | Potency (CP325) | Potency (CP329) | Potency (Dd2) | Potency (FAB9) | Potency (PC49)

CCOc1ccccc1O[C@@H](c1ccccc1)[C@@H]1CNCCO1
inactive: Potency [1] | Potency [2] | activity, negative = inhibition [5] -12.8% | Potency (CP192) | Potency (CP201) | Potency (CP211) | Potency (CP262) | Potency (CP269) | Potency (CP315) | Potency (CP325) | Potency (CP329) | Potency (FAB9)
active: Potency (Dd2) 0.0794 µM | Potency (ECU) 7.94 µM | Potency (PC49) 2.24 µM

COc1ccc(-c2nc3c(c4c2C[C@H](c2ccccc2)OC4)CN(C(=O)C2CCCCC2)CC3)c(C)c1
inactive: Potency [3]

COC(=O)C1=C(C)N(Cc2ccccc2)C(=O)NC1c1ccco1 (stereo not drawn)
inactive: Potency [3] | Potency [4] | Potency [6] | Potency [7]

COC(=O)C1=C(C(=O)OC)[C@@H]2N(C)c3ccccc3[C@@]23C[C@@H](C(=O)OC)N(S(=O)(=O)c2ccc(Br)cc2)C3=N1
inactive: Potency [3]
active: Potency [4] 2.13 µM | Potency [6] 1.69 µM

COC(=O)CCCC1=CC2=CC(=O)C(C)(OC(=O)c3cccs3)C(=O)C2=CN1Cc1ccc2c(c1)OCO2 (stereo not drawn)
inactive: Potency [3] | Potency [4] | Potency [6]

COC(=O)N1C2=C(c3ccccc3[C@@H]1CC(=O)Nc1ccc3cc4ccccc4cc3c1)[C@@H]1C(=O)N(c3ccccc3)C(=O)[C@@H]1[C@H](C)C2
active: Potency [4] 1.51 µM | Potency [6] 1.9 µM | Potency [7] 1.69 µM
inactive: Potency [3]

Cc1ccc(S(=O)(=O)N[C@@H]2COC(=O)[C@@H](C)COC(=O)CC=C[C@H]2C)cc1
inactive: Potency [3] | Potency [4] | Potency [6] | Potency [7]

COC/C=C/C1=CC2=CC(=O)C(C)(OC(=O)c3cnc4ccccc4n3)C(=O)C2=CN1CC(C)C (stereo not drawn)
inactive: Potency [3] | Potency [4] | Potency [6] | Potency [7]

CCOC(=O)CN1C(=O)N[C@@H](c2ccccc2)[C@H](C(=O)OC)[C@H]1C
inactive: Potency [3] | Potency [4] | Potency [6] | Potency [7]

COC(=O)C1=C(C(=O)OC)[C@@H]2Nc3ccccc3[C@@]23C[C@@H](C(=O)OC)N(S(=O)(=O)c2ccc4c(c2)OCCN4C)C3=N1
active: Potency [4] 1.69 µM | Potency [6] 1.51 µM
inactive: Potency [3]

CC(=O)C1=C(C)N(Cc2ccccc2)C(=O)N[C@H]1c1cccc(F)c1
inactive: Potency [3] | Potency [4] | Potency [6] | Potency [7]

CC[C@H](C)[C@@H](NC(=O)O[C@@H]1C(=O)c2cc(Br)ccc2O[C@H]1c1cccc(OC)c1)C(=O)OC
inactive: Potency [3] | Potency [4] | Potency [6] | Potency [7]

C=CCN1C=C2C(=O)C(C)(OC(=O)CCC(=O)OC)C(=O)C=C2C=C1C1CC1 (stereo not drawn)
inactive: Potency [3] | Potency [4] | Potency [6] | Potency [7]

COC(=O)CCC(=O)OC1(C)C(=O)C=C2C=C(C3CC3)N(C3CCCC3)C=C2C1=O (stereo not drawn)
inactive: Potency [3] | Potency [4] | Potency [6] | Potency [7]

COC(=O)[C@@H]1[C@H](CCc2ccccc2)NC(=O)N(Cc2ccccc2)[C@H]1C
inactive: Potency [3] | Potency [4] | Potency [6]

COC(=O)C1=C(C(=O)OC)[C@@H]2N(Cc3ccccc3)c3ccccc3[C@@]23C[C@@H](C(=O)OC)N(C(=O)NCCBr)C3=N1
inactive: Potency [3] | Potency [4] | Potency [6] | Potency [7]

CCN1C(=O)N[C@@H](c2ccco2)C(C(C)=O)=C1C
inactive: Potency [3] | Potency [4] | Potency [6] | Potency [7]

COC(=O)[C@H](Cc1ccccc1)NC(=O)O[C@@H]1C(=O)c2cc(OC)ccc2O[C@H]1c1cccc(OC)c1
inactive: Potency [3] | Potency [4] | Potency [6] | Potency [7]
